# High-throughput results from PubChem BioAssay.
# A selection: hits, their analogues and other compounds. The true share with any hit is near 3%.
# Tau fluor counter – Counterscreen qHTS for Inhibitors of Tau Fibril Formation, Fluorescence Polarization; Potency, µM (titrated, usually from 57.7 µM), without a hit: top-dose activity change, negative = decrease; actives 0.93% (n = 280,000); tau K18 P301L Alexa594 fluorescence, heparin fibrillization; also: potency is read from the fitted curve at half-maximal effect; nearly all actives have a fitted effect of over 55% in size
#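 Human K18 P301L tau (15 uM unlabeled plus 0.24 uM Alexa 594-labeled, final) in 100 mM sodium acetate pH 7 was mixed with compound and 20 uM heparin and incubated 6 hr at 37 C.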
# FBPA coupling cs – qHTS Assay for Inhibitors of Fructose-1,6-bisphosphate Aldolase from Giardia Lamblia: Coupling assay counterscreen; coupling enzyme system counterscreen, AmpLite Red fluorescence; activity change, negative = inhibition, % at 58.2 µM, hits read low; actives 0.67% (n = 290,000); AID 2472, 2010; in the data active = activity change below about -30%
#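 First, compound is pin-transferred into glyceraldehyde-3-phosphate coupling-enzyme reagent at 57.5 uM final and held 10 min at RT. Next, substrate, coupling system and AmpLite Red are added. After 20 min RT, fluorescence (525/598 nm) is read.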
# Tau FP inhib – qHTS for Inhibitors of Tau Fibril Formation, Fluorescence Polarization; Potency, µM (top dose mostly 57.7 µM), inactives show at the highest dose activity, negative = inhibition, usual class: inhibitors; K18 P301L tau heparin fibrillization, Alexa594 FP, 6 h; Microtubule-associated protein tau (Homo sapiens), P10636; AID 1468, 2008; actives 0.39% (n = 280,000); also: potency is read from the fitted curve at half-maximal effect; nearly all actives have a fitted effect of over 55% in size
# Target sequence (P10636 561-689 P618L limits assumed): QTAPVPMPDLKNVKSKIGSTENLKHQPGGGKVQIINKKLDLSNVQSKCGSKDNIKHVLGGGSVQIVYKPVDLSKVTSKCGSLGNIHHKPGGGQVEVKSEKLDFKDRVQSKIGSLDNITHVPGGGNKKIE
#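 Human K18 P301L fragment (15 uM unlabeled plus 0.24 uM Alexa 594-labeled) in 100 mM sodium acetate pH 7 with compound, aggregation induced by 20 uM heparin for 6 hr at 37 C. ThT (30 uM) added for 1 hr, then Alexa 594 FP read.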
# JMJD2E inh – qHTS Assay for Inhibitors of Human Jumonji Domain Containing 2E (JMJD2E). Lysine-specific demethylase 4E (Homo sapiens), B2RXH2. JMJD2E catalytic domain, FDH-coupled NADH fluorescence (FDH is formaldehyde dehydrogenase). Potency, µM (titrated, usually from 57.1 µM), inactives show at the highest dose activity change, negative = inhibition, usual class: inhibitors. actives 1.6% (n = 230,000); active = well fitted inhibition curve with a large enough effect, not every such curve was filed as active; inconclusive = small, poorly fitted or top-dose-only effect, or another doubt; inactive = no such curve, though single readings can be large or run the other way;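 also: potency is read from the fitted curve at half-maximal effect; 0% = wells with enzyme and -100% = buffer wells without enzyme; nearly all actives have a fitted effect of over 50% in size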
# Target sequence (B2RXH2 1-337 limits assumed): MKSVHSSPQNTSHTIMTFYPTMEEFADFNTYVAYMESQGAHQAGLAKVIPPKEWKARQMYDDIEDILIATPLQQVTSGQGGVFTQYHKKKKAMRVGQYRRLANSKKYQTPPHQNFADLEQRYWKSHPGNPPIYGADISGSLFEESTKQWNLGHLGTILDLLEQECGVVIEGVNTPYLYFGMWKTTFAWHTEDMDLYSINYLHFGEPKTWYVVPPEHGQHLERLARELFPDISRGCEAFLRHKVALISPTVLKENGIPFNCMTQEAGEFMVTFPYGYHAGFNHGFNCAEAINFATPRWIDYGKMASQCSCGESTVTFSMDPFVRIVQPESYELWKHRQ
# Tau ThT inhib – qHTS for Inhibitors of Tau Fibril Formation, Thioflavin T Binding | recombinant tau K18 P301L (four-repeat tau fragment), heparin-induced fibrillization, ThT fluorescence | Potency, µM (highest dose often 57.4 µM), for the others: at the top dose activity, negative = inhibition, actives largely listed as inhibitors | actives 2.1% (n = 270,000) | Microtubule-associated protein tau (Homo sapiens), P10636; also: potency is read from the fitted curve at half-maximal effect; nearly all actives have a fitted effect of over 55% in size
#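 Heparin-induced (20 uM) aggregation of recombinant human K18 P301L tau, 15 uM unlabeled with 0.24 uM labeled, pH 7 acetate buffer, 6 hr at 37 C with compound. Fibrils quantified by 30 uM ThT fluorescence after 1 hr ambient incubation.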
# The depositor's hits bear a star; ? = inconclusive; . = not tested or not shown; [ ] = remark or other dose. Unless noted, calls follow the shape of the dose curve; as a rule, active = well fitted curve in the direction sought with a large enough effect; inconclusive = small, poorly fitted or top-dose-only effect, or another doubt; inactive = no such curve, though single readings can be large; an effect the other way counts as inactive or inconclusive. Unless noted, % is scaled to controls: 0 for no effect and ±100 for the full control effect.
SMILES,Tau fluor counter,FBPA coupling cs,Tau FP inhib,JMJD2E inh,Tau ThT inhib
O=C1CC(Nc2ccc(N3CCOCC3)cc2)C(=O)N1c1ccccc1 (stereo unspecified),-19%,1,-5%,-29%,16µM*
COc1cc(C2CC(=O)N3CN(c4ccccc4C)CSC3=C2C#N)cc(OC)c1OC (stereo unspecified),-13%,-36*,?,11µM*,22µM*
CCOc1ccc(Nc2cc(C)c3ccccc3n2)cc1,.,1,.,.,.
COc1cc(CNc2ccc(N3CCCC3)cc2)cc(Cl)c1OC,?,-27,?,14µM*,4µM*
COc1ccc(CCC(=O)Nc2ccc(C)c(S(=O)(=O)N(C)C)c2)cc1OC,3%,1,3%,2%,3%
C/C(=N\OCC(=O)N/N=C/c1ccccc1)c1cccs1,-17%,-2,-5%,1%,-15%
COc1ccc(NC(=O)c2cc3c(Cl)nc4ccccc4c3s2)cc1OC,4.5µM*[quencher],3,7%,14%,?
Oc1ccc(C=Nc2cccc3ncccc23)c(O)c1,-17%,-37*,-9%,?,?
COC(=O)c1ccccc1S(=O)(=O)N1CCc2nc(-c3ccccc3)c3c(c2C1)CO[C@@H](C)C3,0%[11.6 µM],2,-1%[11.6 µM],-3%[11.4 µM],3%[11.5 µM]
Cc1c(C)c2c(c(C)c1O)CCC(C)(COc1ccc(Cc3sc(=O)[nH]c3O)cc1)O2 (stereo unspecified),?,2,?,.,?
Nn1cc(Br)c(=O)[nH]c1=O,-11%,.,-5%,.,-9%
COc1cc(O)c2c(=O)c3c(OC)c(O)ccc3oc2c1,?,-2,8%,?,13µM*
Cc1cc(NC(=O)CSc2ncc(C(=O)Nc3ccc(F)cc3)c(=O)n2C)no1,-5%,.,-13%,.,-16%
Cc1cc(N/N=C/c2ccc(O)cc2O)c2ccccc2n1,.,0,.,.,.
O=C1C(Nc2ccc(O)cc2)=C/C(=N/S(=O)(=O)c2cccs2)c2ccccc21,13µM*[quencher],-37*,?,25%,13µM*
CCOc1ccc(NCc2cc3cc(OC)ccc3[nH]c2=O)cc1,?,-17,-6%,?,6.3µM*
CCCOc1ccc(Cl)cc1/C=C1/C(=O)ON=C1C,.,-1,.,.,.
O=C(O)C1Nc2c(Cl)cc(Cl)cc2C2C=CCC12 (stereo unspecified),.,3,.,.,.
CN1c2cccc3cccc(c23)N(C)C1c1cccs1,?,-37*,2%,0%,?
